{"source": "PubChem BioAssay (NCATS)", "note": "Active and inactive are the calls of the source. The call rests on the fitted dose curve; in most records, active means well fitted curve in the direction sought with a large enough effect; inconclusive means small, poorly fitted or top-dose-only effect, or another doubt; inactive means no such curve, though single readings can be large or run the other way.", "data": [{"assay": "Cellular Toxicity (caspase-3) MRC-5 (AID 659);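 further: cells exposed to compound for 16 h at 37 °C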", "conditions": "MRC-5 cells, luminescence, normalized: DMSO 0%, 10 µM staurosporine 100%; series mostly up to 91.7 µM; caspase-3 activation: at the top concentration", "how_it_was_run": "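MRC-5 fibroblasts, 1500/well; 16 h cpd, 37 °C; Caspase-Glo 3/7, 1 h RT; lumi read. Norm: DMSO = 0%, 10 uM staurosporine = 100%. Hill-fit AC50 from qHTS conc-response.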", "values": [{"smiles": "O=C(O)c1c(Cl)cccc1Cl", "caspase-3 activation": "-2.31% (inactive)"}, {"smiles": "CC(=O)CC(C)C", "caspase-3 activation": "1.21% (inactive)"}, {"smiles": "NC(=O)/N=N/C(N)=O", "caspase-3 activation": "0.147% (inactive)"}, {"smiles": "O=C(Cl)c1cccc([N+](=O)[O-])c1", "caspase-3 activation": "-1.69% (inactive)"}, {"smiles": "CCCCC(=O)N(C)C", "caspase-3 activation": "1.6% (inactive)"}, {"smiles": "CSCCC=O", "caspase-3 activation": "0.414% (inactive)"}, {"smiles": "CCCCC(C=O)CC", "note": "(configuration not stated)", "caspase-3 activation": "1.41% (inactive)"}, {"smiles": "O=Cc1cccc(Br)c1", "caspase-3 activation": "0.909% (inactive)"}, {"smiles": "C=CCn1c(=O)n(CC=C)c(=O)n(CC=C)c1=O", "caspase-3 activation": "-1.97% (inactive)"}, {"smiles": "CCOc1cc(OCC)c(C(C)=O)cc1OCC", "caspase-3 activation": "-0.446% (inactive)"}, {"smiles": "CCC(C)=O", "caspase-3 activation": "0.732% (inactive)"}, {"smiles": "O=C1OC(=O)c2c(Cl)c(Cl)c(Cl)c(Cl)c21", "caspase-3 activation": "1.28% (inactive)"}, {"smiles": "CC=O", "caspase-3 activation": "1.94% (inactive)"}, {"smiles": "Cc1ccc(C(C)(C)C)cc1", "caspase-3 activation": "-2.12% (inactive)"}, {"smiles": "O=C1CCC(=O)O1", "caspase-3 activation": "1.42% (inactive)"}, {"smiles": "O=[N+]([O-])c1ccc(NCCO)c(OCCO)c1", "caspase-3 activation": "0.531% (inactive)"}, {"smiles": "ClCCl", "caspase-3 activation": "2.87% (inactive)"}, {"smiles": "Cc1ccc(C)o1", "caspase-3 activation": "-0.554% (inactive)"}, {"smiles": "NC(=S)NNC(N)=S", "caspase-3 activation": "1.63% (inactive)"}, {"smiles": "Clc1ccc(Cl)c(Cl)c1Cl", "caspase-3 activation": "1.53% (inactive)"}, {"smiles": "O=C(Cl)c1ccccc1[N+](=O)[O-]", "caspase-3 activation": "-1.35% (inactive)"}, {"smiles": "Nc1cccc(N)c1", "caspase-3 activation": "1.88% (inactive)"}, {"smiles": "CC(C)=C1CCC(C)CC1=O", "note": "(configuration not stated)", "caspase-3 activation": "1.77% (inactive)"}, {"smiles": "Nc1ccc(F)cc1F", "caspase-3 activation": "0.753% (inactive)"}, {"smiles": "COC(=O)CCC(=O)OC", "caspase-3 activation": "-0.594% (inactive)"}, {"smiles": "CCc1ccccc1", "caspase-3 activation": "-1.02% (inactive)"}, {"smiles": "CC(=O)OCCC(C)C", "caspase-3 activation": "-0.185% (inactive)"}, {"smiles": "C[C@@H]1CC2(OC3C[C@@]4(C)C5=CC[C@H]6C(C)(C)C(O[C@@H]7OC[C@@H](O)[C@H](O)[C@H]7O)CC[C@@]67C[C@@]57CC[C@]4(C)C31)OC(O)C1(C)OC21", "note": "(some centres not stated)", "caspase-3 activation": "0.111% (inactive)"}, {"smiles": "CC(=O)Nc1ccc(N)cc1", "caspase-3 activation": "-0.576% (inactive)"}, {"smiles": "CN(C)c1cccc(O)c1", "caspase-3 activation": "0.866% (inactive)"}, {"smiles": "Nc1ccccc1S(=O)(=O)O", "caspase-3 activation": "-0.184% (inactive)"}, {"smiles": "C=CCOC(=O)CCCCCCCC", "caspase-3 activation": "-1.16% (inactive)"}, {"smiles": "CC(=O)CCc1ccccc1", "caspase-3 activation": "0.869% (inactive)"}, {"smiles": "c1ccsc1", "caspase-3 activation": "0.135% (inactive)"}, {"smiles": "NC(=O)c1ccccc1[N+](=O)[O-]", "caspase-3 activation": "0.709% (inactive)"}, {"smiles": "O=C(O)/C=C/C(=O)O", "caspase-3 activation": "-0.113% (inactive)"}, {"smiles": "O=C(O)c1ccc(CO)o1", "caspase-3 activation": "4.65% (inactive)"}]}]}
